Columns and labels:
Test in all cases: PBM binding z-score (relative to random genomic background probes); higher = stronger binding; sequences stand for … in GC…GCGATTGACAGCGTAGAATGAAGG
[1] = tested on: FXR:RXRa (NR concentration 270 nM, RXRa partner concentration 90 nM)
Procedure, shortened: (§1)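 On custom Agilent 4×180K arrays, double-stranded probes with 34-nt variable regions carried direct-repeat seeds, single-nucleotide variants, half-site ablations or random human genomic background. Ligand-free nuclear receptor dimers were applied for 1 h, and binding was read with antibodies against each partner (one per run). Binding z-scores come from regression-normalized fluorescence, with the random background probes as reference.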

[2] = tested on: LXRa:RXRa (NR concentration 270 nM, RXRa partner concentration 90 nM)
Procedure, shortened: as §1

[3] = tested on: LXRa homodimer (NR concentration 270 nM)
Procedure, shortened: as §1

[4] = tested on: LXRb:RXRa (NR concentration 270 nM, RXRa partner concentration 90 nM)
Procedure, shortened: as §1

[5] = tested on: LXRb homodimer (NR concentration 270 nM)
Procedure, shortened: as §1

[6] = tested on: PPARa:RXRa (NR concentration 270 nM, RXRa partner concentration 90 nM)
Procedure, shortened: as §1

[7] = tested on: PPARg:RXRa (NR concentration 180 nM, RXRa partner concentration 90 nM)
Procedure, shortened: as §1

[8] = tested on: PPARg:RXRa 270nM:90nM, anti-RXR (NR concentration 270 nM, RXRa partner concentration 90 nM)
Procedure, shortened: as §1

[9] = tested on: PPARg:RXRa 30nM:10nM, anti-RXR (NR concentration 30 nM, RXRa partner concentration 10 nM)
Procedure, shortened: as §1

[10] = tested on: PPARg:RXRa 90nM:30nM, anti-RXR (NR concentration 90 nM, RXRa partner concentration 30 nM)
Procedure, shortened: as §1

[11] = tested on: PPARg:RXRa DBDmut IVT, anti-RXR (DBD mutation: RXRa K156A/R161A, NR concentration 270 nM, RXRa partner concentration 90 nM)
Procedure, shortened: as §1

[12] = tested on: PPARg:RXRa IVT, anti-PPARg (NR concentration 270 nM, RXRa partner concentration 90 nM)
Procedure, shortened: as §1

[13] = tested on: PPARg DBDmut:RXRa IVT, anti-PPARg (DBD mutation: PPARg1 K132A/R137A, NR concentration 270 nM, RXRa partner concentration 90 nM)
Procedure, shortened: as §1

[14] = tested on: PPARg DBDmut IVT, anti-PPARg (DBD mutation: PPARg1 K132A/R137A, NR concentration 270 nM)
Procedure, shortened: as §1

[15] = tested on: PPARg homodimer (NR concentration 180 nM)
Procedure, shortened: as §1

[16] = tested on: PXR:RXRa (NR concentration 270 nM, RXRa partner concentration 90 nM)
Procedure, shortened: as §1

[17] = tested on: PXR homodimer (NR concentration 270 nM)
Procedure, shortened: as §1

[18] = tested on: RARa:RXR (NR concentration 270 nM, RXRa partner concentration 90 nM)
Procedure, shortened: as §1

[19] = tested on: RARa homodimer (NR concentration 270 nM)
Procedure, shortened: as §1

[20] = tested on: RARb:RXRa (NR concentration 270 nM, RXRa partner concentration 90 nM)
Procedure, shortened: as §1

Row | Sequence | PBM binding z-score [1] | PBM binding z-score [2] | PBM binding z-score [3] | PBM binding z-score [4] | PBM binding z-score [5] | PBM binding z-score [6] | PBM binding z-score [7] | PBM binding z-score [8] | PBM binding z-score [9] | PBM binding z-score [10] | PBM binding z-score [11] | PBM binding z-score [12] | PBM binding z-score [13] | PBM binding z-score [14] | PBM binding z-score [15] | PBM binding z-score [16] | PBM binding z-score [17] | PBM binding z-score [18] | PBM binding z-score [19] | PBM binding z-score [20]
1 | TCTTGTCGATCAATAGAGGTTAAGAAAGTGCGCT | 0.786 | 3.69 | 0.541 | 1.92 | 0.134 | 1.97 | 0.144 | 1.76 | 2.67 | 1.98 | 1.37 | 0.566 | 1.29 | 0.928 | 0.669 | 2.97 | 0.471 | 1.82 | -0.217 | 1.09
2 | TCTATTAGTCGATTAGGGCAACCGAAACAGCGGA | 0.523 | 0.509 | 0.385 | 0.608 | 0.293 | 0.759 | 0.292 | 2.12 | 3.61 | 2.99 | 2.06 | 1.15 | 1.13 | 0.942 | 0.0705 | 0.419 | -0.106 | 0.574 | 0.642 | 0.697
3 | AGAATGAGATTAAGATCAGGGAAACAGAATACAT | -0.282 | -0.601 | -0.0604 | -0.466 | -0.594 | -0.494 | 0.75 | -0.304 | 0.17 | -0.228 | -0.828 | -0.427 | 0.0625 | 0.018 | 0.131 | -0.366 | 0.121 | -0.347 | -0.129 | -1.06
4 | TAGCCTAGATCAGATCGGGCCAGTATACGCTATA | -0.847 | -1.11 | -0.829 | -1.18 | -1.2 | -1.18 | 0.218 | -0.582 | -0.499 | -0.448 | -0.0973 | 0.607 | -0.736 | -0.528 | -1.3 | -0.794 | -1.1 | -0.901 | -1.23 | -1.19
5 | TCGAGTAGGTTACCAATGGGGCAATCAGCTTTCT | -0.178 | 1.28 | -0.627 | 0.776 | -1.22 | 1.27 | 0.44 | 1.02 | 1 | 1.13 | 3.39 | 2.82 | 0.0614 | 0.102 | -0.476 | 0.111 | -0.71 | 0.261 | -0.846 | 0.959
6 | CGACCGAGGGCATGAGTTGATAGCAAATGCCGAT | 0.304 | 0.28 | -0.485 | 0.286 | -0.854 | 0.989 | 0.738 | -0.153 | -0.657 | -0.438 | 0.432 | 0.376 | -0.421 | -0.612 | 0.0239 | 0.48 | -0.327 | 0.539 | -0.74 | 2.11
7 | AATACAGGGTCAACGTAGGCCAGAGTACGCACAG | 7.15 | 6.18 | 1.92 | 4.41 | 1.47 | 5.88 | 6.89 | 6.32 | 2.82 | 4.85 | 3.16 | 4.2 | 1.64 | 1.2 | 2.78 | 5.23 | 0.288 | 5.45 | 1.71 | 4.6
8 | GCAACGAGGGCAAAGTTGATAGCATCTGTCGACG | 1.14 | 1.01 | -0.469 | 0.805 | -0.643 | 3.7 | 5.92 | 6.03 | 4.83 | 6.51 | 2.74 | 3.19 | 0.065 | -0.728 | 0.234 | 1.18 | -0.438 | 1.53 | -0.122 | 2.34
9 | CCTACTGGGCCACGAAAGGTCATTCATTCAGTGA | 3.89 | 5.43 | 6.05 | 4.47 | 0.659 | 4.73 | 4.8 | 5.02 | 1.88 | 4.42 | 5.95 | 5.87 | 1.4 | 0.0477 | 3.21 | 5.7 | 2.12 | 5.5 | 1.45 | 4.15
10 | TCTCGAAGGACACGAAAGGTCAGAGCTCGACATC | 2.94 | 3.47 | 2.63 | 3.26 | 0.0129 | 3.58 | 1.59 | 3.13 | 3.42 | 3.16 | 2.34 | 1.64 | 0.0703 | 0.551 | 1.75 | 3.79 | 0.247 | 4.04 | 0.683 | 4.23
11 | TTACCAAGGTGAGCTGAGGTCGTTGACCCAACTC | 2.54 | 2.48 | -0.484 | 1.43 | -0.784 | 2.06 | 0.441 | 0.96 | -0.036 | 0.348 | 0.928 | 2.03 | 0.277 | -0.41 | 0.266 | 5.01 | 0.193 | 2.57 | -0.539 | 1.91
12 | AGAACGAGGGCACGCTGATTTGATAGCAGAGTAG | 0.707 | 0.541 | -0.464 | 0.172 | -0.795 | 2.31 | 2.24 | 1.79 | 0.45 | 1.1 | 4.06 | 4.09 | 0.567 | -0.124 | 0.292 | 0.514 | -0.166 | 1 | -0.142 | 2.67
13 | ATCGAAAGGTCGACGAGGTGAGTACACACCGTTT | 4.47 | 3.65 | 0.0409 | 2.84 | 0.25 | 4.44 | 2.84 | 3.38 | 1.11 | 2.41 | 0.467 | 2.23 | 0.931 | 1.06 | 1.57 | 3.19 | 0.753 | 3.6 | 0.262 | 3.82
14 | GCTTACGGGTCAAAGTTTATAGCATGAATAGAAT | 6.86 | 4.62 | 0.38 | 4.67 | 0.532 | 6.2 | 9.24 | 8.11 | 7.16 | 8.84 | 4.19 | 5.17 | 1.43 | 1.62 | 2.34 | 4.83 | 1.1 | 6.42 | 0.895 | 4.06

Reference: the supplement of paper PMC6555819
